Experimental data as given in PubChem BioAssay (NCATS).
Inconclusive results are not listed. A call without a number means that no potency is given here. A number with no mark means an inactive call. Calls of active or inactive are those of the source. Calls follow the shape of the dose curve; as a rule, active = well fitted inhibition curve with a large enough effect; inconclusive = small, poorly fitted or top-dose-only effect; inactive = flat fitted curve, though single readings scatter.

How the values were obtained:
[1] = tested on: NIH3T3; assay: Cytotoxic Profiling of Annotated Libraries Using Quantitative High-Throughput Screening (AID 1296008); settings: Five cell lines viability, CellTiter-Glo ATP luminescence, 48-72 h; max response: active compounds read low
How it was run: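 Cytotoxicity was measured as CellTiter-Glo ATP luminescence, read after 10 min at room temperature. Compound treatment of the cells lasted 48 or 72 hr at 37 degrees Celsius in a qHTS format.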

[2] = tested on: MCC-13; assay: qHTS assay to identify novel small-molecules to repurpose for Merkel cell carcinoma treatment (AID 1296009); settings: MCC and control cell lines, CellTiter-Glo viability, 72 h; series mostly up to 46 µM
How it was run: (§1)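 Cell viability, measured as CellTiter-Glo luminescence, was normalized between DMSO and no-cell wells. The cells had been exposed to 8- or 11-point compound dilutions for 72 hr at 37 degree celsius.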

[3] = tested on: UISO; assay: as above; settings: MCC and control cell lines, CellTiter-Glo viability, 72 h; series mostly up to 46 µM
How it was run: as §1

[4] = tested on: MCC-26; assay: as above; settings: MCC and control cell lines, CellTiter-Glo viability, 72 h; series mostly up to 46 µM
How it was run: as §1

[5] = tested on: MKL-1; assay: as above; settings: MCC and control cell lines, CellTiter-Glo viability, 72 h; series mostly up to 46 µM
How it was run: as §1

[6] = tested on: MKL-2; assay: as above; settings: MCC and control cell lines, CellTiter-Glo viability, 72 h; series mostly up to 46 µM
How it was run: as §1

[7] = tested on: CRL-7250; assay: as above; settings: MCC and control cell lines, CellTiter-Glo viability, 72 h; at 44.8 µM (top of the series) unless noted
How it was run: as §1

[8] = tested on: HACAT; assay: as above; settings: MCC and control cell lines, CellTiter-Glo viability, 72 h; at 44.8 µM (top of the series) unless noted
How it was run: as §1
Also: nearly all actives have a fitted effect of over 60% in size.
Potency is read from the fitted curve at half-maximal effect.

CC1=C(O)C(=O)C=C2C1=CC=C1[C@@]2(C)CC[C@@]2(C)[C@@H]3C[C@](C)(C(=O)O)CC[C@]3(C)CC[C@]12C
Potency [1]: 3.32 µM (active) | Potency [2]: 4.18 µM (active) | Potency [3]: 3.72 µM (active)

CC(O)=C(C#N)C(=O)Nc1cc(Br)ccc1Br
max response [1]: -15.7% | Potency [2]: inactive | Potency [4]: inactive | Potency [5]: inactive | Potency [3]: inactive

Nc1c(Cl)c(Cl)c(Cl)c(Cl)c1Cl
max response [1]: 2.9% | Potency [2]: inactive | Potency [4]: inactive | Potency [5]: inactive | Potency [6]: inactive | Potency [3]: inactive

CC[C@H]1C=CC=CC[C@@H](C)[C@H](O)[C@@](C)(O)C(=O)[C@@H](C)[C@H](O)[C@@H](C)C(=O)[C@@H](C)[C@H](O)[C@@H](C)C=CC(=O)O[C@@H]2[C@@H](C)[C@H](CC1)O[C@]1(CC[C@H](C)[C@H](C[C@@H](C)O)O1)[C@H]2C
Potency [1]: 16.6 µM (active) | Potency [5]: 0.296 µM (active) | Potency [6]: 0.0935 µM (active) | Potency [3]: 1.66 µM (active)

COC[C@H]1OC(=O)c2coc3c2[C@@]1(C)C1=C(C3=O)[C@@H]2CC[C@H](O)[C@@]2(C)C[C@@H]1OC(C)=O
Potency [1]: 16.6 µM (active) | Potency [2]: inactive | Potency [4]: inactive | Potency [6]: 8.33 µM (active)

O=S(=O)(c1ccc(Cl)cc1)c1ccc(Cl)cc1
max response [1]: -7.95% | Potency [2]: inactive | Potency [4]: inactive | Potency [5]: inactive | Potency [3]: inactive

CCCCCCCCCCCCCCCC[N+](C)(C)C
Potency [1]: 21.1 µM (active) | Potency [4]: 26.6 µM (active) | Potency [5]: 0.944 µM (active) | Potency [6]: 0.75 µM (active)

CC(=O)O[C@@]12CO[C@H]1C[C@H](O)[C@@]1(C)C(=O)[C@H](O)C3=C(C)[C@@H](O)C[C@@](O)([C@@H](OC(=O)c4ccccc4)[C@@H]21)C3(C)C
Potency [1]: 14.8 µM (active) | Potency [6]: inactive | Potency [3]: 4.18 µM (active)

COc1cc([C@@H]2c3cc4c(cc3[C@@H](O)C3COC(=O)C32)OCO4)cc(OC)c1O (some centres not stated)
Potency [1]: 0.132 µM (active) | Potency [5]: 2.35 µM (active) | Potency [3]: 0.0526 µM (active)

C[C@@H]1CC[C@@]2(OC1)O[C@H]1C[C@H]3[C@@H]4CC=C5C[C@@H](O[C@@H]6O[C@H](CO)[C@@H](O[C@@H]7O[C@@H](C)[C@H](O)[C@@H](O)[C@@H]7O)[C@H](O)[C@@H]6O[C@@H]6O[C@@H](C)[C@H](O)[C@@H](O)[C@@H]6O)CC[C@]5(C)[C@@H]4CC[C@]3(C)[C@@H]1[C@H]2C
Potency [1]: 13.2 µM (active) | Potency [4]: 10.5 µM (active) | Potency [6]: 6.62 µM (active)

CC(C)(C)NC[C@H](O)c1ccc(O)cc1Cl
max response [1]: -4.5% | Potency [2]: inactive | Potency [4]: inactive | Potency [5]: inactive | Potency [6]: inactive | Potency [3]: inactive

C#CC1(O)CCC2C3CCC4=CC(=O)CCC4(C)C3CCC21C (configuration not stated)
max response [1]: 0.477% | Potency [2]: inactive | Potency [4]: inactive | Potency [5]: inactive | Potency [6]: inactive | Potency [3]: inactive

CN[C@@H]1Cc2cccc3[nH]c(=O)n(c23)C1
max response [1]: 3.1% | Potency [2]: inactive | Potency [4]: inactive | Potency [5]: inactive | Potency [6]: inactive | Potency [3]: inactive

CCCN(CCC)c1c([N+](=O)[O-])cc(S(N)(=O)=O)cc1[N+](=O)[O-]
Potency [2]: 24.3 µM (active) | Potency [5]: 24.3 µM (active) | Potency [6]: 21.7 µM (active) | Potency [3]: 21.7 µM (active)

Cc1nnc(C(C)C)n1C1CC2CCC(C1)N2CC[C@H](NC(=O)C1CCC(F)(F)CC1)c1ccccc1 (some centres not stated)
outcome [7]: inactive

COc1cc2c(cc1OC)C(=O)CC2
outcome [7]: inactive

Cc1c(C(=O)c2cccc3ccccc23)c2cccc3c2n1[C@H](CN1CCOCC1)CO3
Potency [5]: 23.5 µM (active) | Potency [6]: 23.5 µM (active)

O=C(C1CC1)N1CC[C@@H](Cn2c(-c3ccc(-c4ccc5occc5c4)cc3)nc3cnccc32)C1
outcome [7]: inactive

CCCCCC[C@H]1C(=O)O[C@H](C)[C@H](NC(=O)c2cccc(NC=O)c2O)C(=O)O[C@@H](C)[C@@H]1OC(=O)CC(C)C
Potency [4]: inactive | Potency [6]: 4.69 µM (active)

C[C@](O)(COc1ccc(C#N)cc1)C(=O)Nc1ccc(C#N)c(C(F)(F)F)c1
outcome [8]: inactive | Potency [2]: inactive | Potency [4]: inactive | Potency [5]: inactive | Potency [6]: inactive | Potency [3]: inactive

COc1ccc(CCN(C)CCCOc2ccc(S(=O)(=O)c3[nH]c4ccccc4c3C(C)C)cc2)cc1OC
outcome [7]: inactive

O=C(O)[C@H](Cc1c[nH]c2ccccc12)N1C(=O)c2ccccc2C1=O
outcome [7]: inactive [at 92 µM]
